Results published in PubChem BioAssay (NCATS).
Results filed as inconclusive are left out. Calls of active or inactive are those of the source. Unless noted, calls follow the shape of the dose curve; as a rule, active = well fitted curve in the direction sought with a large enough effect; inconclusive = small, poorly fitted or top-dose-only effect, or another doubt; inactive = no such curve, though single readings can be large; an effect the other way counts as inactive or inconclusive.

What was measured:
[1] = Validation of Assay for Modulators of Lamin A Splicing (AID 1459; active = well fitted curve in the direction sought with a large enough effect in the signal ratio; the % refers to the signal ratio;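 also: cells exposed to compound for two days before reading; 0% is about no effect; ratio rise marks activators and ratio drop marks inhibitors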)
Procedure, shortened: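 S3 HeLa cells stably expressing a lamin A-EGFP splicing minigene and DsRed2 were seeded at 600 cells/well in Opti-MEM with 2% FBS, pin-dosed, and incubated 48 hrs at 37 °C, 5% CO2. Laser-scanning cytometry (488 nm) gave GFP/RFP total intensity ratio.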

[2] = target: DNA repair nuclease/redox regulator APEX1 (Homo sapiens) (UniProt P27695); assay: qHTS Validation Assay for Inhibitors of the Human Apurinic/apyrimidinic Endonuclease 1 (APE1) (AID 1705;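 also: TAMRA fluorescence gain over two minutes as APE1 cuts a quenched THF abasic duplex; series mostly up to about 57 µM; % is scaled to controls: 0 for no effect and ±100 for the full control effect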)
DNA repair nuclease/redox regulator APEX1 (Homo sapiens), sequence (P27695 whole entry, looked up): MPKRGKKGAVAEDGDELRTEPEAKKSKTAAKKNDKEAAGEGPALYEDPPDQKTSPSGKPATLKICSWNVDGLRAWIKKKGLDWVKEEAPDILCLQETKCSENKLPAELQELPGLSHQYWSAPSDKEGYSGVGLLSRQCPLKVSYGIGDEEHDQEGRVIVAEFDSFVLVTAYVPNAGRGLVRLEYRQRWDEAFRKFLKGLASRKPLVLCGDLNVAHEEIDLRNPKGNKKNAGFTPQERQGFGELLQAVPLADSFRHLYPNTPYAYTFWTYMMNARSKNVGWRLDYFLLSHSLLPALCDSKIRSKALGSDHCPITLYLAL
Procedure, shortened: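 Human APE1 was preincubated with compound for 15 min at room temperature, then 50 nM (final) THF-abasic double-stranded DNA substrate bearing 5'-TAMRA and 3'-BHQ-2 was added. Incision-driven fluorescence rise (ex 525/em 598 nm) was read kinetically.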

[3] = Counterscreen for APE1 Inhibitors: Fluorescent Dye Displacement Validation Assay (AID 1707);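 also: plate controls were ThO with dsDNA and no compound for no effect and ThO without dsDNA for full effect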
Procedure, shortened: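 Thiazole Orange displacement from dsDNA: 250 nM ThO with 50 nM TAMRA-labelled abasic-site (tetrahydrofuran) duplex in 50 mM Tris-HCl pH7.5, 50mM NaCl, 2 mM MgCl2, 0.01% Tween-20. Loss of endpoint fluorescence (ex 480 nm, em 540 nm) flags DNA binders.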

[4] = qHTS for differential inhibitors of proliferation of Plasmodium falciparum line D10 (AID 1877);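 also: parasites grown with compound for 72 h before DNA staining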; also: potency is read from the fitted curve at half-maximal effect
[5] = qHTS for differential inhibitors of proliferation of Plasmodium falciparum line Dd2 (AID 1882); settings: Potency: Plasmodium falciparum Dd2 proliferation inhibition;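 also: series mostly up to about 29 µM; plate controls were DMSO vehicle for no effect and 0.29 µM artemisinin for full effect; nearly all actives have a fitted effect of over 65% in size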
Procedure, shortened: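 Dd2-infected erythrocytes (0.3% parasitemia, 2.5% hematocrit final) incubated with compound 72 h at 37 C, 5% CO2; lysed with saponin/Triton buffer containing SYBR Green I, incubated overnight in the dark, then read by fluorescence (485/535 nm). Normalized to 0.29 uM artemisinin and DMSO.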

[6] = target: Ferritin light chain (Equus caballus) (UniProt P02791); assay: qHTS Validation Assay for Identification of Novel General Anesthetics (AID 2323); also: series mostly up to about 77 µM; % is scaled to controls: 0 for no effect and ±100 for the full control effect
Ferritin light chain (Equus caballus), sequence (P02791 2-175 limits assumed): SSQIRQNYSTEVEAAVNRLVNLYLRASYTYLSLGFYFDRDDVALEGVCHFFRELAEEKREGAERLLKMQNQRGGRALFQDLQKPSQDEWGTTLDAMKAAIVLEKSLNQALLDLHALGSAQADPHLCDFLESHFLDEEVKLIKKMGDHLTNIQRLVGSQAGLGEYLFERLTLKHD
Procedure, shortened: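 Competitive displacement of profluorescent 1-aminoanthracene (1-AMA, 50% saturated solution in PBS) from 10 uM horse-spleen apoferritin. Compounds incubated 10 min at room temperature; fluorescence read at 380 nm excitation/535 nm emission, normalized to free 1-AMA and complex, fitted with four-parameter Hill equation.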

[7] = target: ATP-dependent DNA helicase Q1 (Homo sapiens) (UniProt P46063); assay: qHTS Validation Assay for Inhibitors of RecQ-Like Dna Helicase 1 (RECQ1) (AID 2353);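 also: plate controls were DMSO vehicle for no effect and enzyme-free control for full effect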
ATP-dependent DNA helicase Q1 (Homo sapiens), sequence (P46063 whole entry, looked up): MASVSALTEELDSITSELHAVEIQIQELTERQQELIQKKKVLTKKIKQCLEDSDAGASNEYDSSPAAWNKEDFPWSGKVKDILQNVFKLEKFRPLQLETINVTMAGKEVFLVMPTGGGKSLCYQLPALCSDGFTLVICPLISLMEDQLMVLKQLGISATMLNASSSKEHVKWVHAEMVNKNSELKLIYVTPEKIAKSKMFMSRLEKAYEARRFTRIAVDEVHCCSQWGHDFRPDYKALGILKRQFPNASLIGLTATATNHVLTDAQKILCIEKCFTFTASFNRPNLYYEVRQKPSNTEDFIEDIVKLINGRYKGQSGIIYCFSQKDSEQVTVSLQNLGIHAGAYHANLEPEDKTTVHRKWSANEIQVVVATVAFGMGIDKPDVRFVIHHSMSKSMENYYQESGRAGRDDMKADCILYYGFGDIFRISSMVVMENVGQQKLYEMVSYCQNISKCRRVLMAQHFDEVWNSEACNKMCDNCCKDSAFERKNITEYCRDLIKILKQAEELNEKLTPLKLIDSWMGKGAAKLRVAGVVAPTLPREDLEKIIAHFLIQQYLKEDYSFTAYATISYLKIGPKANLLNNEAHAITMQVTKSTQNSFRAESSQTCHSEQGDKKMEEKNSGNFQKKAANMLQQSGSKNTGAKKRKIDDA
Procedure, shortened: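 50 nM RECQ1T1 preincubated 15 min with compound in Tris pH 8.0 buffer with MgCl2, DTT, Tween-20 and 2.5 ug/ml poly(dI-dC); started with 200 nM TAMRA/BHQ-2 forked duplex and 2 mM ATP. Unwinding read as fluorescence (525/598 nm), two reads 2 h apart.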

[8] = Validation screen for small molecules that induce DNA re-replication in MCF 10A normal breast cells (AID 463097); also: 0% is about no effect; nearly all actives have a fitted effect of over 60% in size
Procedure, shortened: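 Readout: Hoechst nuclear fluorescence intensity, 405 ex / 500-530 em, by scanning plate imager; re-replication scored as increase in nuclei with elevated DNA content. Cells exposed to compound 48 hr, 37 C, 5% CO2 beforehand.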

[9] = Quantitative high throughput screen for delayed death inhibitors of the malarial parasite plastid, 96 hour incubation (AID 488745); also: nearly all actives have a fitted effect of over 70% in size; also: potency is read from the fitted curve at half-maximal effect
Procedure, shortened: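 Luciferase-expressing P. falciparum in erythrocytes (2% hematocrit, 0.1% parasitemia) incubated with compound for 96 h at 37 C, 5% CO2, in RPMI 1640 with 0.5% Albumax. Growth inhibition read as decreased luminescence.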

[10] = Quantitative high throughput screen for delayed death inhibitors of the malarial parasite plastid, 48 hour incubation (AID 488752); also: % is scaled to controls: 0 for no effect and ±100 for the full control effect; nearly all actives have a fitted effect of over 65% in size
Procedure, shortened: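 Erythrocytes infected with firefly luciferase-expressing P. falciparum (2% hematocrit, 0.1% parasitemia) cultured with compound for 48 h at 37 C, 5% CO2, in RPMI 1640/0.5% Albumax. Growth inhibition read as loss of luminescence.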

[11] = target: M-phase phosphoprotein 8 (Homo sapiens) (UniProt Q99549); assay: qHTS Validation Assay for Inhibitors for MPP8 Chromodomain Interactions with Methylated Histone Tails (AID 488949);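 also: AlphaScreen signal from MPP8 chromodomain bound to biotinylated H3K9me3 peptide; top concentration of the series differs between compounds; % is scaled to controls: 0 for no effect and ±100 for the full control effect; nearly all actives have a fitted effect of over 55% in size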
M-phase phosphoprotein 8 (Homo sapiens), sequence (Q99549 whole entry, looked up): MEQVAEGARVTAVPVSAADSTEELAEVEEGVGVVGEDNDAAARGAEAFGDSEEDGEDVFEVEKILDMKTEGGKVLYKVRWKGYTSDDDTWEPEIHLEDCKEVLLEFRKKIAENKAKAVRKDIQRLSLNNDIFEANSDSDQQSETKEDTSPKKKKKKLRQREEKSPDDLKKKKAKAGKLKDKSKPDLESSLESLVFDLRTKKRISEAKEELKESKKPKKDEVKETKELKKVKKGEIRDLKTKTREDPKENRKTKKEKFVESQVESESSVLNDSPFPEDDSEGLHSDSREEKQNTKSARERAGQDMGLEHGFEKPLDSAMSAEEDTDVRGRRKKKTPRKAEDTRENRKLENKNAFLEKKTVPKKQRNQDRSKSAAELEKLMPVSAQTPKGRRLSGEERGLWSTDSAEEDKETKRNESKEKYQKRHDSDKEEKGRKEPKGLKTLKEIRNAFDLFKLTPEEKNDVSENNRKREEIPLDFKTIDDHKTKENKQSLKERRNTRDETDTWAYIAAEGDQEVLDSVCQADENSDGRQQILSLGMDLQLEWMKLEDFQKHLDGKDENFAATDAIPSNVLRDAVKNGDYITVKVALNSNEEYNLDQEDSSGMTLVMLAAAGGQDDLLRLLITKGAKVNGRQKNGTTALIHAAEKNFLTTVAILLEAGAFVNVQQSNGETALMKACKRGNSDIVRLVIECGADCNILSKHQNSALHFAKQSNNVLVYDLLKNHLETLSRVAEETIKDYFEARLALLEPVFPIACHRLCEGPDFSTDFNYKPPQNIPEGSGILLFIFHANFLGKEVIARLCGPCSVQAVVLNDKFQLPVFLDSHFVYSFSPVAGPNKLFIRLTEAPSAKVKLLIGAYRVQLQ
Procedure, shortened: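 MPP8 (50 nM) was preincubated with biotinylated H3(1-18)K9me3 peptide (50 nM) in PBS pH 7.4, 0.01% Tween-20 for 30 min at room temperature, then with compounds for 30 min; binding was detected by AlphaScreen.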

[12] = target: Transient receptor potential cation channel subfamily V member 1 (Homo sapiens) (UniProt Q8NER1); assay: HTS Assay for Compounds that Act as Enhancers of the Vanilloid Receptor 1 (AID 488979); also: 0% is about no effect
Procedure, shortened: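 TRPV1-expressing cells loaded with Fluo-8 calcium dye; compounds added and calcium influx read kinetically for 3 min (agonist phase), then capsaicin at EC20 added and read 2 min more for enhancement. Fluorescence ex 480/em 520 nm.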

[13] = target: Thyrotropin receptor (Homo sapiens) (UniProt P16473); assay: qHTS Assay for Antagonists of the Thyroid Stimulating Hormone Receptor (AID 488980); also: series mostly up to about 58 µM; 0% is about no effect
Thyrotropin receptor (Homo sapiens), sequence (P16473 whole entry, looked up): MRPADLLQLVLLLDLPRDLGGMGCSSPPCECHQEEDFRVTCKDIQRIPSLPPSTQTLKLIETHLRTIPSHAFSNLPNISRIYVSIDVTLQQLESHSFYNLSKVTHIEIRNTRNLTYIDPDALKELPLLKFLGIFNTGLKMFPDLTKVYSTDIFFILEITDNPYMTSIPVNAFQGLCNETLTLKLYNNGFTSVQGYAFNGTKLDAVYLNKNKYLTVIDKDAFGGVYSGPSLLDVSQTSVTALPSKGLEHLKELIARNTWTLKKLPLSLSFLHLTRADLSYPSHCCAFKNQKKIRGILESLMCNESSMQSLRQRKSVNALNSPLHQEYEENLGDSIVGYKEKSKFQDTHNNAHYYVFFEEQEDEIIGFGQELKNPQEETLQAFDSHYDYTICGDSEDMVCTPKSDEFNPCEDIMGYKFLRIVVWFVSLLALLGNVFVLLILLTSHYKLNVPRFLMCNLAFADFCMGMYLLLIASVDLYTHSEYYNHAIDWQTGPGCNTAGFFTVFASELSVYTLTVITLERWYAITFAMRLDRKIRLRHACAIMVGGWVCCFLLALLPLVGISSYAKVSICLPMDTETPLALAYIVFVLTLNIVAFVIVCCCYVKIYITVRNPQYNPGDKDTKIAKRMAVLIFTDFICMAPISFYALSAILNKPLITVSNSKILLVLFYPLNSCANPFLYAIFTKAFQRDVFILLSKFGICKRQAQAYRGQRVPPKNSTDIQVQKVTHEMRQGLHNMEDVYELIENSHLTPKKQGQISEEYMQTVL
Procedure, shortened: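 HEK293 cells transfected with human TSHR, suspended in HEPES-buffered HBSS with 70 uM RO 20-1724, were treated with compounds plus TSH at EC80 (4 nM final). cAMP was measured by competitive HTRF (cryptate anti-cAMP antibody, cAMP-d2 acceptor).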

[14] = target: Thyrotropin-releasing hormone receptor (Homo sapiens) (UniProt P34981); assay: qHTS for Small Molecule Agonists and Allosteric Enhancers of Human TRH Receptor: Validation Screen for Agonists (AID 493127;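 active = calcium activation more than 3 SD above the typical response in the agonist read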; also: 0% is about no effect); settings: TRH receptor agonist cell assay; at 2 µM; hits give high values
Thyrotropin-releasing hormone receptor (Homo sapiens), sequence (P34981 whole entry, looked up): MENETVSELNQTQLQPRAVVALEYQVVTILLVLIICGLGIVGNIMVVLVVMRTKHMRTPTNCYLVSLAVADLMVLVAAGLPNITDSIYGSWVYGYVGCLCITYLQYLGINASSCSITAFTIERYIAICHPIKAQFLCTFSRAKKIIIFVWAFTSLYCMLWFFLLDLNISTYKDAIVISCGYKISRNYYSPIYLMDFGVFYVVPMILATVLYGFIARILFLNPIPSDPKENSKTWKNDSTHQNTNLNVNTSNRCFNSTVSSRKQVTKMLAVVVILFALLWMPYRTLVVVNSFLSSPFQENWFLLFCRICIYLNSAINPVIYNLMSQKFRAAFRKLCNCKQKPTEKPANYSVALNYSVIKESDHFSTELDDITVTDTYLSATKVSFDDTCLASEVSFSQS
Procedure, shortened: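 TRHR cells loaded with fluo-8 calcium dye; FDSS kinetic fluorescence (Ex 480/Em 530) read at 1 s/cycle after 23 nL compound addition. Agonist-mode calcium response recorded before the 10 nM TRH (EC20) addition.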

[15] = target: Galactokinase (Homo sapiens) (UniProt P51570); assay: qHTS Validation Assay for Inhibitors of Human Galactokinase (GALK) (AID 493189); also: 0% is about no effect
Galactokinase (Homo sapiens), sequence (P51570 whole entry, looked up): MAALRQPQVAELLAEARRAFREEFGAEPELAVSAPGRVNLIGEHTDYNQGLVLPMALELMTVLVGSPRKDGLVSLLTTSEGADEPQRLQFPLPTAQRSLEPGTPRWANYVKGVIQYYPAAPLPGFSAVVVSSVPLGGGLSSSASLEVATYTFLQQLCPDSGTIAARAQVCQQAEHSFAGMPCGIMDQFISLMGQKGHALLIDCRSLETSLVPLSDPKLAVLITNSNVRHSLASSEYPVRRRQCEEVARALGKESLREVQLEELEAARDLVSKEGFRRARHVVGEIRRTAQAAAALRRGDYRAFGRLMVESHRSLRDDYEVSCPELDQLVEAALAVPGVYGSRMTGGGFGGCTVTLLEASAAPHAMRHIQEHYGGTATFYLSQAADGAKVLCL
Procedure, shortened: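 GALK (5 nM) with 35 uM ATP and 100 uM galactose in HEPES pH8.0, MgCl2, NaCl, DTT, BSA; 1 h at room temperature. Residual ATP read by Kinase-Glo Plus luminescence after 10 min.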

[16] = Validation screen for small molecules that induce DNA re-replication in SW480 colon adenocarcinoma cells (AID 504364); also: 0% is about no effect
Procedure, shortened: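 SW480 cells (250/well) exposed 48 h at 37 C, 5% CO2, then Hoechst-stained 40 min. Nuclear DNA content imaged by fluorescence scanning (405 nm excitation, 500-530 nm emission); re-replication scored as increased nuclei with elevated intensity.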

[17] = target: Voltage-gated inwardly rectifying potassium channel KCNH2 (Homo sapiens) (UniProt Q12809); assay: qHTS Assay for Small Molecule Inhibitors of the Human hERG Channel Activity (AID 588834);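 also: top concentration of the series differs between compounds; % is scaled to controls: 0 for no effect and ±100 for the full control effect; lower thallium flux fluorescence means stronger hERG block; nearly all actives have a fitted effect of over 50% in size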
Voltage-gated inwardly rectifying potassium channel KCNH2 (Homo sapiens), sequence (Q12809 whole entry, looked up): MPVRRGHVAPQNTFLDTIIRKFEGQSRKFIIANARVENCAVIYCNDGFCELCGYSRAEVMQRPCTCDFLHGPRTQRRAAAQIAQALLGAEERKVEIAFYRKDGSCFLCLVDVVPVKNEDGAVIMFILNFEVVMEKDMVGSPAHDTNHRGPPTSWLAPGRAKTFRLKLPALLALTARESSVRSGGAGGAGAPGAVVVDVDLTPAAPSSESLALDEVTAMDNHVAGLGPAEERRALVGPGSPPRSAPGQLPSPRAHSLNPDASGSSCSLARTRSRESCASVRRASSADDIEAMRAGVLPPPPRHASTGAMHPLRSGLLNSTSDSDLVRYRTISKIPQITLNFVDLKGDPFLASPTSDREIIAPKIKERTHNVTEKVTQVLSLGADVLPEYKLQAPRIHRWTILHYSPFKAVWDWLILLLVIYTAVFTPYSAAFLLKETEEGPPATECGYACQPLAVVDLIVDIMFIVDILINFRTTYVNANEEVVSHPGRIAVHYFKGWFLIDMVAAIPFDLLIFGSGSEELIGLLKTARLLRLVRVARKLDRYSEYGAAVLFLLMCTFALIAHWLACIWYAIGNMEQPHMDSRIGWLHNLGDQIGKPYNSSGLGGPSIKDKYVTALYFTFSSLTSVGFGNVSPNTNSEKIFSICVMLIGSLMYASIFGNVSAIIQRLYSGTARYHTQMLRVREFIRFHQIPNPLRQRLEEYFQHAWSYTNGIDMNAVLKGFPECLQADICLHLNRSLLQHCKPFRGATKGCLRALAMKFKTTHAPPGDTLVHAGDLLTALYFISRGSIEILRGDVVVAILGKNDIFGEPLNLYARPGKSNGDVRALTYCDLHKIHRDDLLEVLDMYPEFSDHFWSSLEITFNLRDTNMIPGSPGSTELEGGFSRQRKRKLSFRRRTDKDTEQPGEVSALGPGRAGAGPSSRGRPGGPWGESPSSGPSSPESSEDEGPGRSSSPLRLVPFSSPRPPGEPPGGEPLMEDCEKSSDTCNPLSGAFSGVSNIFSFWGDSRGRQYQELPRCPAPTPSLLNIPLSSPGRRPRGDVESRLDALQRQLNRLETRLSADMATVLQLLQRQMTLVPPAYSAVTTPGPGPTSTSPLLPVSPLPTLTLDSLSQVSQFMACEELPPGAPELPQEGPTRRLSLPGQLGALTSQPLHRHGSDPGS
Procedure, shortened: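 U2OS cells transduced with hERG via BacMam (MOI ~100), plated 2000/well, loaded with FluxOR thallium dye, compound ~10 min, then stimulation buffer; fluorescence decrease read kinetically; AC50 from Hill fits.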

[18] = qHTS for differential inhibitors of proliferation of Plasmodium falciparum line 3D7 (AID 1876); also: potency is read from the fitted curve at half-maximal effect
[19] = target: Calcium and integrin-binding protein 1 (Homo sapiens) (UniProt Q99828); assay: Confirmatory qHTS for Identification of Calcium Integrin Binding Protein 1 (CIB1) Competitor (AID 1508617); also: % is scaled to controls: 0 for no effect and ±100 for the full control effect; nearly all actives have a fitted effect of over 65% in size
Calcium and integrin-binding protein 1 (Homo sapiens), sequence (Q99828 whole entry, looked up): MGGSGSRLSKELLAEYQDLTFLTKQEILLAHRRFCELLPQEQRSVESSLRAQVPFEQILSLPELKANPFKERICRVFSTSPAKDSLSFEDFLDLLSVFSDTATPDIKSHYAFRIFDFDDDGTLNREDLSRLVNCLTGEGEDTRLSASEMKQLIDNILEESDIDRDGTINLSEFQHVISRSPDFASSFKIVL
Procedure, shortened: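 Fluorescence polarization competition: CIB1-GST (1 uM final) in 5 mM HEPES pH 7.4, 125 mM NaCl, 5 mM CaCl2, 0.01% Tween20 preincubated 15 min RT with compound (up to 114 uM), then FITC-alphaIIb peptide (100 nM) added, 15 min RT.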

CSc1nc(N)c2ncn([C@@H]3O[C@H](COP(=O)(O)OP(=O)(O)OP(=O)(O)O)[C@H](O)[C@H]3O)c2n1
inactive: outcome [1] | Potency [2] | Potency [3] | Potency [5] | outcome [6] | Potency [7] | outcome [8] | Potency [9] | Potency [10] | Potency [11] | outcome [12] | outcome [13] | activation [14] 24.8% | outcome [15] | outcome [16] | Potency [17]
active: Potency [4] 12.6 µM

NC(=NCCC[C@H](N)C(=O)O)NO
inactive: outcome [1] | Potency [2] | Potency [3] | Potency [18] | Potency [4] | Potency [5] | outcome [6] | Potency [7] | outcome [8] | Potency [9] | Potency [10] | Potency [11] | outcome [12] | outcome [13] | activation [14] 0.812% | outcome [15] | outcome [16] | Potency [17]

CC(N)=NCCCC(N)C(=O)O (stereo not given)
inactive: outcome [1] | Potency [2] | Potency [3] | Potency [18] | Potency [4] | Potency [5] | outcome [6] | Potency [7] | outcome [8] | Potency [9] | Potency [10] | Potency [11] | outcome [12] | outcome [13] | activation [14] 0.938% | outcome [15] | outcome [16] | Potency [17]

CN1C2CC(OC(=O)C(CO)c3ccccc3)CC1C1OC12 (stereo not given)
inactive: outcome [1] | Potency [2] | Potency [3] | Potency [18] | Potency [4] | Potency [5] | Potency [7] | outcome [8] | Potency [9] | Potency [10] | outcome [13] | outcome [15] | outcome [16]

CCCCC#Cc1nc(N)c2ncn([C@@H]3O[C@H](C(=O)NCC)[C@@H](O)[C@H]3O)c2n1
inactive: outcome [1] | Potency [2] | Potency [3] | outcome [6] | Potency [7] | outcome [8] | Potency [11] | outcome [12] | outcome [13] | activation [14] -0.438% | outcome [15] | outcome [16] | Potency [17]
active: Potency [18] 8.91 µM | Potency [9] 13.1 µM

NC(=O)c1ccc(O)c2ncccc12
inactive: Potency [19]

COC(=O)c1ccc(O)c2ncc(-c3ccc(C(=O)N4CCNCC4)cc3)cc12
inactive: Potency [19]

CC(C)(C)OC(=O)CC(=O)NNC(=O)c1nc2ccccc2[nH]1
inactive: Potency [19]

CC(OC(=O)c1ccc(S(C)(=O)=O)c([N+](=O)[O-])c1)C(=O)NC1C2CC3CC(C2)CC1C3 (stereo not given)
inactive: Potency [19]
